The text below walks through data of PubChem BioAssay AID1347135 (National Center for Advancing Translational Sciences (NCATS), 2019).

SMILES strings stand for the structures. Some of the results follow. Inconclusive results are not listed. Active and inactive are the calls of the source. The call rests on the fitted dose curve; in most records, active means well fitted inhibition curve with a large enough effect; inconclusive means small, poorly fitted or top-dose-only effect; inactive means flat fitted curve, though single readings scatter.

A short description of the assay: qHTS of pediatric cancer cell lines to identify multiple opportunities for drug repurposing: Orthogonal 3D viability screen for SK-N-SH cells. As to conditions: SK-N-SH 3D spheroid viability, PI/Hoechst imaging, 72 h. From the text:
Drug repurposing or repositioning has been offered as a strategy for drug development in oncology programs. This approach has special potential for childhood cancers and other rare or orphan diseases, where the expected return on new drug development has been a disincentive to pharmaceuticals. […] In this project we exploit the poly-pharmacology of drugs to discover new indications via phenotypic screening of a panel of 19 well-characterized cell lines derived from solid tumors seen in children and adolescents. The goal is to identify approved drugs with previously unrecognized anticancer properties that has the potential to reveal new mechanisms and biological processes involved in carcinogenesis or drug resistance. We employed a titration-based paradigm (quantitative high-throughput screening or qHTS), where all compounds were tested at multiple concentrations for their effect on cell viability. Concentration-response curves (CRCs) were derived directly from the primary screen, and both potency and efficacy values were used to identify compounds with robust bioactivity profiles. […] These two assays will be used to validate active compounds and assess the correlation of compound's potency in 2D vs 3D cultures on selected cell lines. Assay Submitter: Nathalia J. Martinez, National Center for Advancing Translational Sciences, National Institutes of Health, Rockville, MD, USA; email: natalia.martinez@nih.gov Shen, M et al. Quantitative high-throughput phenotypic screening of pediatric cancer cell lines identifies multiple opportunities for drug repurposing. Oncotarget 2017 Dec 19;9(4):4758-4772. PMID 29435139.
The cells were obtained from University of North Carolina (UNC), Pediatric Preclinical Testing Program (PPT), and Coriell Institute (CI). qHTS viability in 3D culture: Cells were assayed in phenol red-free growth media at a density of 1,000 cells/well, with the exception of Daoy, and SH-N-SH which were assayed at 1,500 cells/ well. Thirty muL of cells were dispensed into 384-well, ULA, round bottom plates (Corning) using a Multidrop dispenser. Plates were spun down at 1,000 rpm for 1 min and incubated at 37 degrees C, 5% CO2, under a humidified atmosphere for either 24 (Daoy) or 48 hours (all other cell lines) to allow spheroid formation. Ninety-two nanoliter of compounds and controls (neutral control DMSO or positive control bortezomib at final concentrations of 0.5 µM) were subsequently transferred via GNF Pintool. Plates were sealed using a breathable seal (Diversified Biotech, Dedham, MA) and incubated for 72 hours at 37 degrees C. Spheroid viability was first determined by high-content imaging using Hoechst 33342 and Propidium Iodide (PI, ThermoFisher Scientific), followed by addition of CellTiter-Glo 3D (Promega). Specifically, 3 µL/well of PBS containing a 1:500 dilution of both dyes was dispensed using Multidrop. Dyes were incubated for 1 hour before imaging using the Celigo Image Cytometer. Then, 20 µl of CellTiter-Glo 3D were added per well. Plates were incubated for 30 min at RT on a VWR microplate shaker (300 rpm) and analyzed for luminescence intensity using a ViewLux High-throughput CCD imager equipped with clear filters. Image analysis was done using the Celigo Tumorsphere 1+2+3 application software as previously described. […] The data were exported to Excel, and the average fluorescent intensities were used to calculate the ratio of PI over Hoechst, which was used to quantify viability. […]
(In general: Quantitative high-throughput screening tests each substance at several concentrations.)
Take `COC(=O)Nc1nc2ccc(Sc3ccccc3)cc2[nH]1`: the Potency was 1620 nM (active).
As for `CC(NCc1ccc2c(c1)nc(NC(=O)c1ccc(-c3cn[nH]c3)s1)n2CC(C)(C)O)C(C)(C)C` (stereo not given), the figure is 204 nM (active); as for `CC1(C)O[C@@H]2C[C@@H]3[C@H]4C[C@@H](F)C5=CC(=O)C=C[C@]5(C)[C@@]4(F)[C@@H](O)C[C@]3(C)[C@]2(C(=O)CO)O1`, 456 nM (active).
The figure for `CC[C@H]1CN2CCc3cc(OC)c(OC)cc3[C@@H]2C[C@@H]1C[C@H]1NCCc2cc(OC)c(OC)cc21` is 72.2 nM (active).
Take `CC[C@]1(O)C[C@@H]2CN(CCc3c([nH]c4ccccc34)[C@@](C(=O)OC)(c3cc4c(cc3OC)N(C)[C@H]3[C@@](O)(C(=O)OC)[C@H](OC(C)=O)[C@]5(CC)C=CCN6CC[C@]43[C@@H]65)C2)C1`: the Potency is 90.9 nM (active).
